Usually ΔTm stands for the change in melting temperature against a reference sample.

Where “and” joins values, the source holds several entries; their conditions need not be identical. Identical values can stand only once.

Holding throughout (details): Compound concentration 20.0 uM, Protein concentration 2.0 uM, Result type QC Liability
The target in test [1] is Tyrosine-protein kinase ABL1 (Homo sapiens) (UniProt P00519).
Test [2] concerns the target Cyclin-dependent kinase 2 (Homo sapiens) (UniProt P24941).
In test [3] the target is Casein kinase I isoform delta (Homo sapiens) (UniProt P48730).
The target of test [4] is Glycogen synthase kinase-3 beta (Homo sapiens) (UniProt P49841).
In test [5] the target is Mitogen-activated protein kinase 1 (Homo sapiens) (UniProt P28482).
Test [6] deals with T1, Aurora kinase A (Homo sapiens) (UniProt O14965).
T1 sequence (whole entry): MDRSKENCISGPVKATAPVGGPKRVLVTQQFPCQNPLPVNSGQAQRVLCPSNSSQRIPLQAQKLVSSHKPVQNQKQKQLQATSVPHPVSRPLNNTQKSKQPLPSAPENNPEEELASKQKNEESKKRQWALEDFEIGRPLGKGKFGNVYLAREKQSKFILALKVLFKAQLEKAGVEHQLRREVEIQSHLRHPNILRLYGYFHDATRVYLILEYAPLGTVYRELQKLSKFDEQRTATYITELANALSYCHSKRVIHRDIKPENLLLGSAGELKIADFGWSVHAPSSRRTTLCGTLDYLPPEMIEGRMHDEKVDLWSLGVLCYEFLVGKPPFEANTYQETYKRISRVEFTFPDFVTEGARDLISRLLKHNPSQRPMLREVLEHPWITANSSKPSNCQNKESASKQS

Chain of Tyrosine-protein kinase ABL1 (Homo sapiens) (P00519 whole entry): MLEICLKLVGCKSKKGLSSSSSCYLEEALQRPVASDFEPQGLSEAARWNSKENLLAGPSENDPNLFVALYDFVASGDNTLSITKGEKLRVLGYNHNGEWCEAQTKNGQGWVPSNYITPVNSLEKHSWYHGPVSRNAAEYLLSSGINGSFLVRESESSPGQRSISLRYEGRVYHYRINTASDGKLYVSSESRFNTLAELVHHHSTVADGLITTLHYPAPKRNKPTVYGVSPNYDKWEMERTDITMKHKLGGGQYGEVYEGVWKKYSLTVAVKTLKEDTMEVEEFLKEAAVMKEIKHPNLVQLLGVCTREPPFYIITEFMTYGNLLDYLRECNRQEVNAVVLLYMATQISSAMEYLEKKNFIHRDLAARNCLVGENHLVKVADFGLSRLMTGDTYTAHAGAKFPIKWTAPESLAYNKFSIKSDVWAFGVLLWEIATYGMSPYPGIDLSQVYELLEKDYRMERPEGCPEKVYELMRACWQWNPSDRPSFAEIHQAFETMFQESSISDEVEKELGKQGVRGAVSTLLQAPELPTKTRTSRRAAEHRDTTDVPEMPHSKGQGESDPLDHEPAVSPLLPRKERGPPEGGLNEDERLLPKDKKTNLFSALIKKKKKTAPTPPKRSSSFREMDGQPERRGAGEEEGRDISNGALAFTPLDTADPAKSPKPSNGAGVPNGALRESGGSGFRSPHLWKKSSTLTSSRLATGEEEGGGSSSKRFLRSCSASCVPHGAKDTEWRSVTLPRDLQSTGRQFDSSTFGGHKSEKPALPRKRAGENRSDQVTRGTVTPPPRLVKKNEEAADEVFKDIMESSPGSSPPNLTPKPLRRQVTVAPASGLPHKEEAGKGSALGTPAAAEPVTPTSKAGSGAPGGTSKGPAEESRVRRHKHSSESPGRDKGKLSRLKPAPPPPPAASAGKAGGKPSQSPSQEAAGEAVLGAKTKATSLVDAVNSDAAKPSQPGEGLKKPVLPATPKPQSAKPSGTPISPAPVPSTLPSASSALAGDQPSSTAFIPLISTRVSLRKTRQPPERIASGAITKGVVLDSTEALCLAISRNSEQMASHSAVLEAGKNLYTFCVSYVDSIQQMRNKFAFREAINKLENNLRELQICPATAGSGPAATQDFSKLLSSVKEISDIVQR
Chain of Glycogen synthase kinase-3 beta (Homo sapiens) (P49841 whole entry, looked up): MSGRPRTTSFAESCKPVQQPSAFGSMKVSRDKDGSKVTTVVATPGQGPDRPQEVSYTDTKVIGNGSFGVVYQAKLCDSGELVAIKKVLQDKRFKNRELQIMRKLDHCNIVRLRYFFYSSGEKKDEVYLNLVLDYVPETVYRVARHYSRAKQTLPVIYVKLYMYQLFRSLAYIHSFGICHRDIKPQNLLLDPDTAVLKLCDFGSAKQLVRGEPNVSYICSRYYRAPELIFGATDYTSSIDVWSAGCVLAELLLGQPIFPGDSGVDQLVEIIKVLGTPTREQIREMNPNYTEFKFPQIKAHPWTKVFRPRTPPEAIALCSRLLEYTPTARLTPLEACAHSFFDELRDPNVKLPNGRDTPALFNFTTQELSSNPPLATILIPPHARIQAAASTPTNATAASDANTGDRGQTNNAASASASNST
Chain of Mitogen-activated protein kinase 1 (Homo sapiens) (P28482 whole entry): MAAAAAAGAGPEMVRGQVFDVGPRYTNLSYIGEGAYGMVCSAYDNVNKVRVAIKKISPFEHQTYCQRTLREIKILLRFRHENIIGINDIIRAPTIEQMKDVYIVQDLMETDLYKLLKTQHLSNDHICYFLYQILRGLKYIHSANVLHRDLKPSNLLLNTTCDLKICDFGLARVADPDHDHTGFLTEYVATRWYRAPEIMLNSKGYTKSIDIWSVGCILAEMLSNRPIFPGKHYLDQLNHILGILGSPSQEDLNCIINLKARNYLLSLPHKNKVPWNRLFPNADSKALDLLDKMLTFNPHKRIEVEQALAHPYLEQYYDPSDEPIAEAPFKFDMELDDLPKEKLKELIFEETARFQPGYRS
Chain of Casein kinase I isoform delta (Homo sapiens) (P48730 whole entry, looked up, canonical isoform): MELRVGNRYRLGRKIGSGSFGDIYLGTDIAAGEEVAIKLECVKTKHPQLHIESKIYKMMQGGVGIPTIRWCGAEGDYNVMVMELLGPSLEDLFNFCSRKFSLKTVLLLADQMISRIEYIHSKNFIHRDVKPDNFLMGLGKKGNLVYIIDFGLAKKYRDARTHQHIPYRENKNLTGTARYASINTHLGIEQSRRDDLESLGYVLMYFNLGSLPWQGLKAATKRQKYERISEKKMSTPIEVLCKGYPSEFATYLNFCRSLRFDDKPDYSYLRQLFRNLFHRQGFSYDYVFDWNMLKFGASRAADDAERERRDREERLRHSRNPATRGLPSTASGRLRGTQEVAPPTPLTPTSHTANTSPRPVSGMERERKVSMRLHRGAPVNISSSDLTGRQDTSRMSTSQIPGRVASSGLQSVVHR

In the case of `COc1cc(C(=O)NC2CCN(C)CC2)ccc1Nc1ncc(C(F)(F)F)c(NCc2ccc(C)cc2N(C)S(C)(=O)=O)n1`, the shift in melting temperature (ΔTm) in test [1] is 0.73 °C; in test [2], 0.29 °C; in test [3], 1.1 °C; in test [4], -0.29 °C; in test [5], 3.52 °C; in test [6] it was 5.17 °C.
Turning to `O=C1Nc2ccc(I)cc2/C1=C/c1cc(Br)c(O)c(Br)c1`, the ΔTm is 2.98 °C in test [1]; 0.35 °C in test [2]; 0.18 °C in test [3]; -1.46 °C in test [4]; 0.48 °C in test [5]; -0.27 °C in test [6].
Consider `Cn1c(C2(NC(=O)c3ccc4c(C5CCCC5)c(-c5ncc(Br)cn5)n(C)c4c3)CCC2)nc2ccc(/C=C/C(=O)O)cc21`, for which the ΔTm in test [1] was -0.54 °C and 0.85 °C; in test [2], -2.05 °C and -1.62 °C; in test [3], -3.08 °C and -1.06 °C; in test [4], -3.92 °C and -2.25 °C; in test [5], -2.08 °C and -0.58 °C; in test [6], -1.12 °C and -3.19 °C.
With `O=C(Nc1ccccc1C(=O)O)c1cc(S(=O)(=O)c2ccccc2)ccc1Cl`, the ΔTm was 0.07 °C in test [1]; 1.6 °C in test [2]; 0.6 °C in test [3]; 0.85 °C in test [4]; 0.86 °C in test [5]; 1.09 °C in test [6].
Regarding `CCn1c(-c2nonc2N)nc2cncc(C(=O)N3CC[C@H](N)C3)c21`, the ΔTm in test [1] was -0.16 °C; in test [2], 0.25 °C; in test [3] it was 0.4 °C; in test [4] it was 6 °C; in test [5], 0.69 °C; in test [6], 0.77 °C.
Turning to `Cn1c(C2(NC(=O)c3ccc(NCC4CCCCC4)nc3)CCC2)nc2ccc(/C=C/C(=O)O)cc21`, the ΔTm in test [1] is 0.22 °C; in test [2] it was 0.23 °C; in test [3], 0.38 °C; in test [4] it was -1.07 °C; in test [5], 0.02 °C; in test [6] it was 0.04 °C.
Regarding `COc1ccc2c(O[C@@H]3C[C@H]4C(=O)N[C@]5(C(=O)NS(=O)(=O)C6(C)CC6)CC5/C=C\CCCCC[C@H](NC(=O)c5ccn(C)n5)C(=O)N4C3)cc(OC(C)C)nc2c1C` (stereo partly specified), the ΔTm in test [1] is -0.32 °C; in test [2] it was -0.49 °C; in test [3], -1.66 °C; in test [4], -4.13 °C; in test [5] it was -0.6 °C; in test [6], -0.12 °C.
As for `CC(=O)N1CCC(c2ccc(C(=O)NC(=N)N)cc2C(F)(F)F)CC1`, the ΔTm in test [1] is -0.81 °C; in test [2], 0.95 °C; in test [3], 0.37 °C; in test [4] it was -0.64 °C; in test [5] it was 0.32 °C; in test [6], 0.44 °C.
With `Cc1cc2ncnn2cc1Nc1ncc2c(n1)n(C1CCOCC1)c(=O)n2C`, the ΔTm in test [1] is -0.11 °C; in test [2], 0.84 °C; in test [3], 0.63 °C; in test [4], 1.17 °C; in test [5], 1.17 °C; in test [6], 0.06 °C.
Take `COc1cc2nc(C)nc(N[C@H](C)c3cc(N)cc(C(F)(F)F)c3)c2cc1O[C@H]1CCOC1`: the ΔTm in test [1] was -0.37 °C; in test [2], 0.99 °C; in test [3] it was 0.27 °C; in test [4] it was 0.96 °C; in test [5], 0.04 °C; in test [6], 0.75 °C.
With `COc1cc(CN(CCN)C(=O)N[C@@H](C)c2ccccc2)ccc1OCc1ccccc1`, the ΔTm was 0.76 °C in test [1]; 1.02 °C in test [2]; 0.16 °C in test [3]; -0.67 °C in test [4]; 0.02 °C in test [5]; 0.4 °C in test [6].
With `CC(=O)c1c(C)c2cnc(Nc3ccc(N4CCN(CCOCCOCCOCCNC(=O)COc5cccc6c5C(=O)N(C5CCC(=O)NC5=O)C6=O)CC4)cn3)nc2n(C2CCCC2)c1=O` (stereo unspecified), the ΔTm in test [1] was -0.65 °C; in test [2] it was -0.26 °C; in test [3] it was 1.49 °C; in test [4] it was 1.18 °C; in test [5] it was -1.16 °C; in test [6], 0.61 °C.
Turning to `CCc1ncnc(N2CCN(C(C)=O)CC2)c1C#Cc1ccc(N)nc1`, the ΔTm in test [1] was 0.27 °C; in test [2], 0.16 °C; in test [3] it was 1.03 °C; in test [4] it was -0.12 °C; in test [5] it was 0.42 °C; in test [6] it was -0.14 °C.
Take `N=C(N)NCCC[C@H](NC(=O)C(c1ccccc1)c1ccccc1)C(=O)NCc1ccc(CNC(N)=O)cc1`: the shift in melting temperature (ΔTm) in test [1] was -0.28 °C; in test [2], 0.46 °C; in test [3], 0.29 °C; in test [4], -0.57 °C; in test [5], 0.19 °C; in test [6], 0.09 °C.
On to `COc1cc(Nc2cnc(C#N)c(O[C@H](C)CN(C)C)n2)ncc1-c1cnn(C)c1`, for which the ΔTm in test [1] was 3.91 °C; in test [2], 0.23 °C; in test [3], 2.14 °C; in test [4] it was 3.03 °C; in test [5], 0.5 °C; in test [6] it was 1.18 °C.
Turning to `O=C(Nc1snnc1C(=O)Nc1ccc(N2CCCC2)cc1)c1cncc(C(F)(F)F)c1`, the ΔTm in test [1] is 0.66 °C; in test [2], 0.59 °C; in test [3] it was 1.04 °C; in test [4], -1.38 °C; in test [5], 0.03 °C; in test [6], -0.75 °C.
`O=C(O)c1ccc(OCCCc2ccc(OCCCCOC3CCCCC3)cc2)c(C(=O)NC2CCCC(C(=O)O)C2)c1` (stereo unspecified): the ΔTm in test [1] was -0.97 °C; in test [2], -0.34 °C; in test [3], 0.18 °C; in test [4], -0.84 °C; in test [5], -0.39 °C; in test [6] it was -1.1 °C.
For `C[C@H](NC(=O)c1cnc2n1[C@](C)(Cc1ccc(C#N)cc1)C(=O)N2c1cc(Cl)c(F)c(Cl)c1)C(=O)NC1(c2ccccn2)CC1`, the ΔTm is 0.04 °C in test [1]; 0.07 °C in test [2]; 0.77 °C in test [3]; -3.42 °C in test [4]; 10.2 °C in test [5]; 0.19 °C in test [6].
In the case of `CC#CCC(C)[C@H](O)/C=C/[C@@H]1[C@H]2C/C(=C/CCCC(=O)O)C[C@H]2C[C@H]1O` (stereo partly specified), the ΔTm in test [1] is -0.29 °C; in test [2], 0.41 °C; in test [3], 0.31 °C; in test [4], -0.77 °C; in test [5], 0.12 °C; in test [6], -0.07 °C.
In the case of `CN1C(=O)c2ccccc2N(C)c2nc(Nc3cnn(C4CCNCC4)c3)ncc21`, the ΔTm turned out to be 9.76 °C in test [1]; 1.04 °C in test [2]; 0.9 °C in test [3]; 0.14 °C in test [4]; 0.53 °C in test [5]; 16.4 °C in test [6].
With `CNC(=O)c1cc(C(=O)N[C@H]2[C@@H]3COC[C@@H]32)cc2c1O[C@@H](CF)[C@@H]2c1ccccc1`, the ΔTm in test [1] was -0.03 °C; in test [2] it was 0.5 °C; in test [3], 0.22 °C; in test [4] it was -0.96 °C; in test [5], 0.58 °C; in test [6], -0.12 °C.
Turning to `COc1ccccc1-c1cc(Nc2cccc(CS(N)(=O)=O)c2)ncn1`, the ΔTm in test [1] was 2.06 °C; in test [2], 2.08 °C; in test [3], -0.11 °C; in test [4], 4.1 °C; in test [5] it was -0.04 °C; in test [6], 0.53 °C.
For `O=C(O)c1ccc(CN2C[C@@H]3C[C@H]2CN3Cc2ccc(Oc3ccc(-c4ncco4)cc3)cc2)cc1`, the ΔTm in test [1] was 0.42 °C; in test [2] it was 0.83 °C; in test [3] it was 0.25 °C; in test [4], -0.14 °C; in test [5] it was 0.14 °C; in test [6], -0.18 °C.
Turning to `Cc1cn([C@H](C)CC#N)c(=O)c2cc(Cn3nc(C(F)F)cc3Cl)nn12`, the ΔTm was 0.14 °C in test [1]; -0.62 °C in test [2]; -0.16 °C in test [3]; -0.46 °C in test [4]; 0.16 °C in test [5]; -1.16 °C in test [6].
For `COc1cc2c(cc1CC=C(C)C)C(=O)C[C@@H](c1ccc(O)cc1)O2`, the ΔTm was 0.53 °C in test [1]; 1.21 °C in test [2]; 1.23 °C in test [3]; -0.03 °C in test [4]; 0.34 °C in test [5]; -1.38 °C in test [6].
For `CCS(=O)(=O)c1cc2cc(C[C@@](O)(CC(C)(C)c3ccc(F)cc3C(N)=O)C(F)(F)F)[nH]c2cn1`, the ΔTm in test [1] was -0.47 °C and 0.04 °C; in test [2], 0.64 °C and 0.86 °C; in test [3], 0.37 °C and 0.15 °C; in test [4], -0.42 °C and -0.19 °C; in test [5], -0.08 °C and 0.35 °C; in test [6], -0.24 °C and 0.19 °C.

For the origin of these results see ChEMBL document CHEMBL5308504, “Tm Shift (DSF) assay results for EUbOPEN Chemogenomics Library” (2023).
